# Measured values published in PubChem BioAssay.
# Where “and” joins values, the source holds several entries; their conditions need not be identical. Identical values can stand only once.
# Test: small-molecule binders of probe aLefty1, primary screen, biochemical, small-molecule microarray, 635/667 nm fluorescence (AID 1153);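 also: score merges spot fluorescence with signal-to-noise ratio from the scanned slide images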
# Settings: higher = more signal
row,Compound,composite z-score
1,COC(=O)C1=C(C)N(Cc2ccccc2)[C@]23O[C@](C(=O)OC)(C(=O)N2[C@@H]1c1ccccc1)[C@@H](C(=O)OC)[C@H]3C(=O)OC,-0.282 and -0.0011
2,CO[C@@H]1COC(=O)CC=C[C@H](C)COC(=O)[C@H](C)NC(=O)CC=C[C@H]1C,-0.344
3,COC(=O)C1=C(C)N(Cc2ccccc2)C2=C(C(C)=O)[C@H](c3ccccc3)[C@@](O)(C(=O)OC)C(=O)N2[C@@H]1c1ccccc1,-0.0908 and -0.118
4,C[N+](C)(C)CCCCNC(=O)[C@H]1C[C@H]2C(=O)N[C@@H](CCCC[N+](C)(C)C)C(=O)N2[C@H]1c1cccc(OCCO)c1,0.266 and -0.483
5,CCOC(=O)NN=C1C[C@@H](O)[C@@H](O)[C@@H]2[C@@H]3C(=O)N(Cc4ccc5c(c4)OCO5)C(=O)[C@@H]3CC[C@@H]12,-0.14
6,C[N+](C)(C)CCCCNC(=O)[C@H]1C[C@H]2C(=O)N[C@@H](CCCC[N+](C)(C)C)C(=O)N2[C@H]1c1ccc(O)cc1,-0.0984 and -0.447
7,O=c1n(-c2ccccc2)c(=O)n2n1CC[C@@H]1C(=NOC[C@@H](O)COCc3ccco3)[C@H]3O[C@H]3[C@@H](O)[C@@H]12,-0.0464 and -0.0626
8,C=C[C@@H](C)[C@H](O)c1ccc(O)c2ccccc12,-0.313 and -0.104
9,COC(=O)C1=C(C)N(Cc2ccccc2)C2=C(C(C)=O)C[C@@](O)(C(=O)OC)C(=O)N2[C@@H]1c1ccccc1,-0.147 and 0.0732
10,CCC[C@@H]1C[C@@]1(CCC)[C@@H](NC(=O)c1ccc(-c2ccccc2)cc1)c1cccc(Cl)c1,2.19 and 0.345
11,C=CCN(CCCC)C(=O)C1N(CCOCCO)C(=O)C2C(C(=O)O)C3C=CC21O3 (configuration not stated),-0.191 and -0.454
12,C=CCN(Cc1ccccc1)C(=O)C1N(CCOCCO)C(=O)C2C(C(=O)O)C3C=CC21O3 (configuration not stated),0.0429 and 0.101
13,C=CC[C@@H](O)c1ccc(O)c2ccccc12,0.113 and 0.176
14,CO[C@@H]1C=CCC(=O)N2CCC[C@H]2C(=O)OC[C@H](C)C(=O)OC[C@H]1C,-0.0536
15,CN1C(=O)C2CC=C([C@H]3Oc4ccccc4S(=O)(=O)N4CCC[C@@H]34)CC2C1=O (some centres not stated),-0.186 and -0.193
16,CCOC(=O)c1ccc(NC(=O)O[C@H]2[C@H](OC(=O)Nc3ccccc3)[C@@H](OC(=O)Nc3ccccc3)[C@@H](OC)O[C@@H]2CO)cc1,0.507 and 0.394

row,Compound,composite z-score
1,C=CCN(Cc1ccccc1)C(=O)C(c1cccs1)N(C(=O)/C=C\C(=O)O)c1c(Cl)cccc1CO (configuration not stated),-0.855 and -0.191
2,CC(CO)N1C(=O)[C@@H]2C3C(=O)OCCC=C[C@H]3OC23C=CCN(CCN2CCOCC2)C(=O)[C@@H]13 (some centres not stated),-0.181 and 0.476
3,CO[C@H]1COC(=O)CC=C[C@@H](C)COC(=O)[C@@H](OCc2ccccc2)C=C[C@@H]1C,-0.334
4,CCCC[C@@H]1CN2[C@@H](CC[C@@H](C)[C@@H]2c2ccc(Br)cc2)C(=O)O1,-0.0601 and -0.0141
5,CCN1C(=O)[C@H]2[C@H]3[C@H](O)[C@H](O)CC(=NOC[C@@H](O)COCc4ccco4)[C@@H]3CC[C@H]2C1=O,-0.0877 and -0.101
6,C=CCN(CCCCC)C(=O)C(c1cccs1)N(C(=O)/C=C\C(=O)O)c1ccc(CCO)cc1 (configuration not stated),-0.147 and -0.15
7,C=CCN(C(=O)C1N(c2c(Cl)cccc2CO)C(=O)C2C(C(=O)O)C3C=CC21O3)c1ccc(OC)cc1 (configuration not stated),-1.1 and -0.253
8,C=CCN(CCCC)C(=O)C1N(C(C)(C)CO)C(=O)C2C(C(=O)O)C3C=CC21O3 (configuration not stated),-0.255 and -0.488
9,C=C[C@@H](C)[C@@H](O)c1ccc(OCCO)cc1,-0.237 and -0.102
10,C=CCN(CCCCC)C(=O)C1N(C(C)(C)CO)C(=O)C2C(C(=O)O)C3C=CC21O3 (configuration not stated),-0.717 and -0.18
11,CCOC(=O)[C@@H]1CC2O[C@]23C[C@@H]1C(=O)N1CCC[C@@H]1[C@H]3O[Si](C)(C)C(C)(C)C (some centres not stated),-0.229 and -0.255
12,CCOC(=O)C[C@H]1[C@H](OC(=O)c2ccccc2-c2ccccc2)[C@@H](NC(=O)Cc2ccc(OC)cc2)c2cc(OCCCO)ccc2N1C(=O)Cc1ccc(OC)cc1,0.349 and -0.0601
13,COC(=O)CC=C[C@@H](C)[C@@H](CO)NS(=O)(=O)c1ccc(C)cc1,-0.0971 and -0.148
14,C[N+](C)(C)CCCCCCNC(=O)[C@@H]1C[C@@H]2C(=O)N[C@@H](CCCC[N+](C)(C)C)C(=O)N2[C@@H]1c1ccc(O)cc1,-0.0011 and -0.149
15,COC(=O)C1=C(C)N(Cc2ccccc2)C2=C3C(=O)CCC[C@@H]3[C@@](O)(C(=O)OC)C(=O)N2[C@@H]1c1ccccc1,-0.0275 and 0.106
16,O=C1C[C@]2(c3ccc([N+](=O)[O-])cc3)C(=O)N(Cc3ccccc3)c3cc(CO)ccc3[C@H]2N1C1CCCCC1,-0.221 and -0.0626
